Laboratory results taken from ChEMBL document CHEMBL3988442, “University of Dundee, Small-Polar-MMV Screening Library” (2021).
In all, about 48,000 compounds went through this assay and about 13,000 (27%) showed an effect of 50% or more. The list shows a part of the results.

system: Wolbachia pipientis; experiment: Anti-Wolbachia Cell-Based Screen; type: functional; set-up: scale not given: in the data most compounds retested in dose-response had high values; details: 5 µM

Row | Compound | Percent Effect [%]
1 | Cc1cc(C)cc(C(=O)NCCCC2(C3OCCO3)CCOCC2)c1 | 11.75
2 | Cn1cccc1C(=O)N1CC[C@H]2[C@H]1CCN2CC1CCOCC1.O=C(O)C(F)(F)F | -12.52
3 | CCCS(=O)(=O)N1C[C@@H](Oc2ccccn2)[C@H]2OCCC[C@H]21.O=C(O)C(F)(F)F | 4.768
4 | Cc1cc(C(=O)N2CC[C@H](OCC3CC3)[C@@H]2Cc2cccnc2)no1 | -4.828
5 | CCCN(Cc1ccccc1O)C(=O)Nc1cnn(CCOC)c1 | -1.283
6 | CC(=O)N(Cc1noc(C2CC2)n1)C1CCN(Cc2ccccn2)C1 (stereo not drawn) | 122.2
7 | COCCNC(=O)Cn1c(-c2ccc(F)cc2)nc(C)c(CCO)c1=O | 103.8
8 | OC(CNc1cncc(OCc2ccccc2)n1)c1ccco1 (stereo not drawn) | 3.469
9 | COC(=O)c1ccc(N2CCN(Cc3csc(C)n3)CC2)nn1 | -1.977
10 | Cc1ccccc1C(=O)N1CCN(c2ccc(-n3cncn3)nn2)CC1 | 17.86
11 | CS(=O)(=O)Cc1ccc(C(=O)NCC2Cc3ccccc3O2)cc1 (stereo not drawn) | -4.65
12 | Cc1ccc(C(=O)N2CCCn3nc(CCC(=O)O)cc3C2)cc1Cl | 11.92
13 | NC(=O)CC1CCN(C(=O)c2csc(-c3ccccc3F)n2)CC1 | -1.67
14 | CCN1CCN(C2CCN(Cc3nnc(C(C)(C)C)o3)CC2)C1=O | -3.577
15 | c1ncn(Cc2nnc(C3CCN(C4CCOCC4)CC3)n2C2CC2)n1 | -14.43
16 | C[C@@H]1CN(CCOc2ccc(F)cc2)CC[C@@]1(O)C1CCOCC1 | 93.05
17 | COCCc1ncc(CN2CCC3(CCCN(CC4CC4)C3)C2)cn1 (stereo not drawn) | 106.1
18 | CCOC1COC2(CCN(Cc3ccco3)CC2)C1.O=C(O)C(F)(F)F (stereo not drawn) | -20.65
19 | Cc1cnn(CC2CCCCN2C(=O)c2ccc(C#N)c(C)n2)c1 (stereo not drawn) | 2.901
20 | O=C(Cc1ccccc1)N1CCC2(CC1)CC(Nc1cnccn1)CO2 (stereo not drawn) | 117.3
21 | CC(c1ccco1)N(C)Cc1cccc(C(=O)Nc2nccn2C)c1 (stereo not drawn) | 19.16
22 | CCOc1nnc(CN(C)C2CCCN(c3ccc(C)nn3)C2)s1 (stereo not drawn) | 91.1
23 | CC(C)(C)C(=O)NCc1cnn2ccccc12 | -7.626
24 | NC(=O)c1ccc(OCCCN2C[C@H](C3CC3)[C@@H](N)C2)cc1 | -11.21
25 | O=C(NCc1csc2ccccc12)NCC1(O)CCSC1 (stereo not drawn) | -14.62

Row | Compound | Percent Effect [%]
26 | Cc1ncsc1-c1nc(CC2CCN(C)CC2)nn1Cc1ccccc1 | -11.92
27 | COC(=O)CN(CC1CCOC1)C1CC1 (stereo not drawn) | -11.06
28 | O=C(CN1CCCNC1=O)Nc1ccccc1SC(F)(F)F | 20.21
29 | CCOC1COC2(CCN(c3ccccn3)CC2)C1.O=C(O)C(F)(F)F (stereo not drawn) | 106.9
30 | CC(NC(=O)c1cccs1)C(=O)NS(=O)(=O)c1cccc(C#N)c1 (stereo not drawn) | 3.018
31 | COc1ncccc1C(=O)N1CCC(CNC(C)=O)CC1 | -0.8543
32 | COc1ccnc(NC(=O)c2ccsc2)c1 | -4.666
33 | Cc1cc2cccc(C(=O)N3CC[C@@H](N)[C@H](O)C3)c2o1 | -9.123
34 | Cn1ncc2c(=O)[nH]c(N3CCCC3c3cccs3)nc21 (stereo not drawn) | 2.416
35 | Cc1csc(N2CCN(C(=O)CCC(=O)c3ccc(C)s3)CC2)n1 | 7.228
36 | CCC(=O)N1CCC(c2ncncc2C)CC1 | 105.8
37 | Cc1ncoc1C(=O)N1C[C@@H]2CN(CC3CC3)CCO[C@@H]2C1 | -7.815
38 | CC[C@@H](CO)NC(=O)c1cccc(CCC(C)(C)O)c1 | 0.6007
39 | Cc1cc(CN2CCC(CNC(=O)c3nccc4ccccc34)C2)[nH]n1 (stereo not drawn) | 5.129
40 | Cc1cccc(C)c1CN1C(=O)CC2(CCSC2)C1=O (stereo not drawn) | -6.047
41 | CCN(CC)C(=O)[C@@H]1C[C@@H](N)CN1c1nc(N(C)C)nc(C)c1C | 7.659
42 | COc1cccc(OC)c1CN1CC(O)CN(S(C)(=O)=O)CC1=O (stereo not drawn) | 127.9
43 | CCNC(=O)CNC(=O)c1ccn(S(=O)(=O)c2ccc(C)cc2)c1 | 0.9489
44 | CN(C)CCOc1ccccc1N1CCN(C(=O)C(C)(C)C#N)CC1 | 12.48
45 | C=C(C)CN1CCC(NC(=O)Nc2cc(C(N)=O)ccc2OC)CC1 | -10.13
46 | COc1cccc(OCCNC(=O)CN2CCN(C)CC2C)c1 (stereo not drawn) | 0.3417
47 | CO[C@@H]1CN(c2ccccc2)S(=O)(=O)[C@@]12CCN(CC1CC1)C2 | 88.1
48 | Cc1ncncc1-c1ccnc(N(C)C)n1 | 99.71
49 | CC(O)CN1CCC(CN(C)Cc2ccc(C(N)=O)cc2)CC1 (stereo not drawn) | 3.378
50 | c1nc2onc(C3CC3)c2cc1-c1nnc(C2CC2)o1 | -6.537

Row | Compound | Percent Effect [%]
51 | CCc1cnc(N)nc1N1CCN(C(C)=O)CC1 | -3.404
52 | CCCn1nccc1S(=O)(=O)N1CCC2(CCCN(C(C)C)C2=O)C1 (stereo not drawn) | 7.399
53 | CS(=O)(=O)N1CCCCC12CCN(c1nncs1)CC2 | -20.36
54 | CC(C)(C)S(=O)(=O)c1ccc(N2CCN(c3ccccc3)CC2)nn1 | 15.82
55 | Cc1c(Cl)cccc1NC(=O)CN(Cc1cccnc1)C(C)C | -4.468
56 | CN(C)CCN1CCOC2(CCN(c3nccs3)CC2)c2ccccc21 | -12.88
57 | O=C(NCC1CC1)C1CN(C(=O)c2cnccn2)CC12CCOCC2 (stereo not drawn) | -1.801
58 | CC(=O)N1CCC(N2CC[C@H](c3nc4cc(C)ccc4o3)C2)CC1 | -0.1678
59 | CNC(=O)CN(C(=O)c1ccccc1)[C@H]1C[C@H]2CCOC[C@H]2C1 | 119.3
60 | Cn1c(CN2CCCc3cc(F)cc(F)c32)cc(=O)n(C)c1=O | 98.13
61 | CC(C)c1ncncc1C(=O)N1CCCN(Cc2cccs2)CC1 | 14.44
62 | COc1ccccc1OC1CCN(C(=O)c2cnc(C)cc2C)CC1 | -3.522
63 | COc1ccc(S(=O)(=O)NCCC(O)c2ccccc2)c(C)c1 (stereo not drawn) | 8.858
64 | NC(=O)C1(CCCc2ccccn2)CCCN(Cc2ccncc2)C1 (stereo not drawn) | 119.7
65 | CC(C)Nc1nc2c(c(N(C)C)n1)CCN(Cc1nccn1C)CC2.O=C(O)C(F)(F)F | -14.43
66 | Cc1ccc(-c2cc(-c3nc(CN4CCN(C)CC4)no3)n[nH]2)cc1 | -2.901
67 | Cc1cc(C)n(C2CCCN(C(=O)c3cccc4c3OCO4)C2)n1 (stereo not drawn) | 86.78
68 | Cc1ccc(OCC(=O)N2CCCC(n3nc(C)nc3C)C2)cc1 (stereo not drawn) | 110.7
69 | COc1ccc(-n2cnnc2SCC(C)(C)O)cn1 | -5.422
70 | COCCN1C(=O)CCC12CCCN(Cc1ccccc1F)C2.O=C(O)C(F)(F)F.O=C(O)C(F)(F)F (stereo not drawn) | -19.88
71 | Oc1cc(-c2cccs2)nc(C2CCCN(CC3=CCCOC3)C2)n1 (stereo not drawn) | 158.9
72 | N#CC1(C(=O)N2Cc3cc(-c4cc[nH]n4)ccc3C2c2cnco2)CC1 (stereo not drawn) | -31.27
73 | OC1(CNCc2ccc(F)c(C(F)(F)F)c2)CCSCC1 | 2.477
74 | CCCc1noc(CNC2CCCN(Cc3noc(C4CC4)n3)C2)n1 (stereo not drawn) | 116.1
75 | CCOc1ccc(N2CCCN=C2NC(=O)c2ccccc2C)cc1 | -3.123

Row | Compound | Percent Effect [%]
76 | Cc1ccc2c(c1)C(NC(=O)C1CCN(S(C)(=O)=O)CC1)CC(C)(C)O2 (stereo not drawn) | 2.376
77 | Cc1ccc(CN2C[C@@H](N(C)C)[C@H]3OCCC[C@H]32)o1.O=C(O)C(F)(F)F.O=C(O)C(F)(F)F | -10.94
78 | CC(C)=CCCC(C)CN1CCC(n2cc(C(=O)NCCO)nn2)CC1 (stereo not drawn) | -5.673
79 | CN(CCOc1cccc(Cl)c1)Cc1nnc(C(C)(C)C)o1 | -19.16
80 | OCCNc1nccc(-c2c[nH]nc2-c2ccco2)n1 | 131.5
81 | Cn1cc(CN2CC[C@@H]3[C@@H](CO[C@H]3CNC(=O)c3ccco3)C2)cn1.O=C(O)C(F)(F)F.O=C(O)C(F)(F)F | 86.49
82 | C[C@@H]1CN(C2CCN(c3ccccc3F)CC2)C[C@]1(C)O | -10.13
83 | CC1(C)CN(C(=O)Nc2ccc(Cn3cccn3)cc2)CCO1 | -0.352
84 | Cc1ccc(CCNC(=O)NC2CCN(CC(F)(F)F)C2=O)cn1 (stereo not drawn) | -2.04
85 | CCCn1nnc(NCc2ccccc2OCc2ccc(Cl)cc2)n1 | 104.8
86 | CN(C)CCCN(CCC#N)C(=O)Nc1ccc2[nH]ccc2c1 | -1.012
87 | CCOc1cc(C)ccc1NS(=O)(=O)c1cc(C)c(C(=O)O)s1 | -7.525
88 | O=C(NCc1nc[nH]n1)c1cc(COc2cccc(C(F)(F)F)c2)[nH]n1 | 0.1207
89 | O=C(c1cc[nH]n1)N(Cc1cccc(O)c1)CC1CC1 | -5.824
90 | O=C(CCc1cscn1)N1CCCC1c1noc(C2CC2)n1 (stereo not drawn) | 2.466
91 | CCOCCNc1nc(-c2ccncc2)nc2c1CCNCC2 | 0.459
92 | Cn1ncc2c1C(COCC1CC1)N(C(=O)c1ccncn1)CC2.O=C(O)C(F)(F)F (stereo not drawn) | 6.391
93 | O=C(NCC1CC1)c1cc(Cl)c2c(c1)OCCCO2 | -14.68
94 | O=C(Nc1cnn(CCN2CCOCC2)c1)c1ccccc1O | -9.189
95 | Cn1cnnc1CN1CCC2(CCCN(C3CCCCC3)C2=O)C1 (stereo not drawn) | 111.9
96 | O=C(c1ccc2c(c1)OCO2)N1C[C@@H](CN2CCCCC2)[C@@H](CO)C1 | -23.85
97 | O=C(c1cnn2c1OCCC2)N1CCN(C/C=C/c2ccccc2)CC1 | 8.023
98 | FC(F)(F)c1ccnc(N2CCCN(C3CCOCC3)CC2)c1 | -6.382
